Reference: PubChem BioAssay (NCATS)
Results filed as inconclusive are left out. Unmarked numbers belong to inactive results. The call rests on the fitted dose curve; in most records, active means well fitted cell-killing curve with a large enough effect; inconclusive means small, poorly fitted or top-dose-only effect, or effect the other way; inactive means flat fitted curve, though single readings scatter.

These compounds were tested on HeLa (assay: Primary qHTS to identify gynecologic anti-cancer compounds using libraries of approved drugs and bioactive compounds (AID 1345084; further: nearly all actives have a fitted effect of over 55% in size)). Conditions: Gynecologic cancer cell panel viability, ATPlite luminescence, 48 h; series mostly up to 57.5 µM; activity change, negative = cytotoxicity: at the top concentration.
How it was run: (§1)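 Luminescence from the ATPlite ATP-monitoring reagent indicates viable cell number; lower signal means cytotoxicity. Cells received compound 16 h after seeding and were exposed for 48 h across five concentrations.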
On the % scale 0 is the no-effect control and ±100 the full control effect.

Row | SMILES | activity change, negative = cytotoxicity
1 | O=C(Nc1ccc2[nH]c(=O)oc2c1)C(=O)N1CCC(Cc2ccc(F)cc2)CC1 | -1.03%
2 | Cc1ccc(F)cc1S(=O)(=O)N[C@@H]1CCN(Cc2ccc(OC(C)C)cc2)C1 | -3.64%
3 | C#CCNCc1cc2cc(OCc3ccccc3)ccc2[nH]1 | -0.267%
4 | C[C@@H](c1ccc2nccn2c1)n1nnc2ncc(-c3cnn(C)c3)nc21 | 0.963%
5 | C=C1C(=O)OC2CC(C)=C(C(C)CCCOC(C)=O)C(OC(=O)CC(C)CC)C12 (stereo unspecified) | -0.915% [at 25.3 µM]
6 | CN(C)CCC(CSc1ccccc1)Nc1ccc(S(=O)(=O)NC(=O)c2ccc(N3CCN(Cc4ccccc4-c4ccc(Cl)cc4)CC3)cc2)cc1[N+](=O)[O-] (stereo unspecified) | -5.25%
7 | C=CC(=O)Nc1cc(-n2c(=O)ccc3cnc4ccc(-c5ccc(NS(C)(=O)=O)cc5)cc4c32)ccc1C | -1.68%
8 | O=C(Nc1ccc(-n2nc(C(F)(F)F)cc2C(F)(F)F)cc1)c1ccncc1F | -4.52%
9 | O=C(N[C@@H]1CCCc2c1cnn2-c1ccc(F)cc1F)c1ccccn1 | -2.69%
10 | CS/C=C/C(=O)O[C@@H]1CCC2=CC(=O)C(=C(C)C)C[C@]2(C)[C@H]1C | -5.93% [at 38.5 µM]
11 | CC(=O)OC1CCC2(C)C(CCC3(C)C2CC=C2C4C(C)C(C)CCC4(C)CCC23C)C1(C)C(=O)O (stereo unspecified) | -15% [at 25.3 µM]
12 | CCOC(=O)N1CCC(CN(Cc2ccc(Cl)cc2)Cc2ccc([N+](=O)[O-])s2)C1 (stereo unspecified) | -14.4%
13 | Cc1cc(-c2cc(OC(=O)c3ccccc3)ccc2Cl)cc2nnc(Nc3ccc(OCCN4CCCC4)cc3)nc12 | -2.2% [at 25.3 µM]
14 | CC12CCC(OC3OC(CO)C(O)C(O)C3OC3OC(CO)C(O)C(O)C3O)CC1CCC1C2CCC2(C)/C(=C3/COC(=O)C3)CCC12O (stereo unspecified) | -9.07% [at 25.3 µM]

These compounds were tested on Hek293T in the same assay as above. Conditions: Gynecologic cancer cell panel viability, ATPlite luminescence, 48 h, control line for the selectivity index; series mostly up to 57.5 µM; activity change, negative = cytotoxicity: at the top concentration.
How it was run: as §1

Row | SMILES | activity change, negative = cytotoxicity
15 | O=C(Nc1ccc2[nH]c(=O)oc2c1)C(=O)N1CCC(Cc2ccc(F)cc2)CC1 | -0.762%
16 | Cc1ccc(F)cc1S(=O)(=O)N[C@@H]1CCN(Cc2ccc(OC(C)C)cc2)C1 | -6.7%
17 | C#CCNCc1cc2cc(OCc3ccccc3)ccc2[nH]1 | -0.608%
18 | C[C@@H](c1ccc2nccn2c1)n1nnc2ncc(-c3cnn(C)c3)nc21 | -22.9%
19 | CN(C)CCC(CSc1ccccc1)Nc1ccc(S(=O)(=O)NC(=O)c2ccc(N3CCN(Cc4ccccc4-c4ccc(Cl)cc4)CC3)cc2)cc1[N+](=O)[O-] (stereo unspecified) | 1.64%
20 | C=CC(=O)Nc1cc(-n2c(=O)ccc3cnc4ccc(-c5ccc(NS(C)(=O)=O)cc5)cc4c32)ccc1C | 9.28%
21 | O=C(Nc1ccc(-n2nc(C(F)(F)F)cc2C(F)(F)F)cc1)c1ccncc1F | -25.3%
22 | CS/C=C/C(=O)O[C@@H]1CCC2=CC(=O)C(=C(C)C)C[C@]2(C)[C@H]1C | -28.9% [at 38.5 µM]
23 | CC(=O)OC1CCC2(C)C(CCC3(C)C2CC=C2C4C(C)C(C)CCC4(C)CCC23C)C1(C)C(=O)O (stereo unspecified) | -24.2% [at 25.3 µM]
24 | CCOC(=O)N1CCC(CN(Cc2ccc(Cl)cc2)Cc2ccc([N+](=O)[O-])s2)C1 (stereo unspecified) | -23.5%
25 | Cc1cc(-c2cc(OC(=O)c3ccccc3)ccc2Cl)cc2nnc(Nc3ccc(OCCN4CCCC4)cc3)nc12 | 2.8% [at 25.3 µM]
26 | CC12CCC(OC3OC(CO)C(O)C(O)C3OC3OC(CO)C(O)C(O)C3O)CC1CCC1C2CCC2(C)/C(=C3/COC(=O)C3)CCC12O (stereo unspecified) | -4.08% [at 25.3 µM]
